High-throughput results (PubChem BioAssay)
POLB inh – qHTS Assay for Inhibitors of DNA Polymerase Beta. Pol beta primer extension/strand displacement, fluorescence kinetic. AID 485314, 2010. actives 1.3% (n = 340,000). P06746. Potency, µM (series often up to 114 µM), hits mostly inhibitors
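Curves were derived by four-parameter Hill fits of normalized qHTS data. The kinetic fluorescent primer-extension read was taken at 0 and 10 min after 50 nM substrate, following a 15 min room-temperature preincubation of 10 nM enzyme with compounds.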
Pol kappa inh-1 – qHTS for Inhibitors of Polymerase Kappa. DNA polymerase kappa (Homo sapiens), Q9UBT6. purified Pol kappa, fluorescent DNA synthesis assay, 10 min. Potency, µM (highest dose often 107 µM), actives largely listed as inhibitors. actives 0.53% (n = 400,000). AID 588579, 2011
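Fluorescent qHTS in 1536-well format: enzyme (10 nM) and compound sat 15 min at room temperature before 50 nM substrate (final) was added. Signal taken at 0 and 10 min; no-enzyme buffer wells were negative controls.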
Pol eta inh-1 – qHTS for Inhibitors of Polymerase Eta. actives 1.2% (n = 390,000). recombinant Pol eta, fluorescent DNA replication assay. Potency, µM (doses to about 114 µM), actives largely listed as inhibitors. DNA polymerase eta (Homo sapiens), Q9Y253
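Pol eta (10 nM) was preincubated with compounds for 15 min at room temperature, after which fluorescent replication substrate (50 nM final) was added to start the reaction. Fluorescence was read kinetically at 0 and 10 min.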
WRN inhibitor – qHTS for Inhibitors of WRN Helicase | Potency, µM (top dose mostly 114 µM), actives largely listed as inhibitors | actives 0.46% (n = 360,000) | Bifunctional 3'-5' exonuclease/ATP-dependent helicase WRN (Homo sapiens), Q14191 | AID 651768, 2012 | WRN helicase unwinding, fluorescent forked duplex, kinetic; note: nearly all actives have a fitted effect of over 55% in size
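Kinetic fluorescence helicase assay: unwinding of a quenched forked DNA duplex (100 nM final) with 2 mM ATP final raises red fluorescence (525/598 nm). Compounds sat 15 min at room temperature with 20 nM WRN beforehand.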
Pol iota inh – qHTS for Inhibitors of Polymerase Iota; DNA polymerase iota (Homo sapiens), Q9UNA4; Pol iota fluorescent replication assay, 10 min; Potency, µM (doses to about 115 µM), actives largely listed as inhibitors; actives 1% (n = 390,000); AID 588590, 2011
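Pol iota at 10 nM preincubated 15 min with compounds at room temperature; reaction started with fluorescent substrate, 50 nM final. Fluorescence read kinetically at 0 and 10 min; buffer-only wells as negative control.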
L3MBTL1 inh – qHTS Assay for the Inhibitors of L3MBTL1; Lethal(3)malignant brain tumor-like protein 1 (Homo sapiens), Q9Y468; AlphaScreen L3MBTL1–H3K9me1 peptide binding; Potency, µM (titrated, usually from 57.1 µM), usual class: inhibitors; actives 0.66% (n = 230,000); AID 485360, 2010; note: nearly all actives have a fitted effect of over 60% in size
Target sequence (Q9Y468 whole entry, looked up): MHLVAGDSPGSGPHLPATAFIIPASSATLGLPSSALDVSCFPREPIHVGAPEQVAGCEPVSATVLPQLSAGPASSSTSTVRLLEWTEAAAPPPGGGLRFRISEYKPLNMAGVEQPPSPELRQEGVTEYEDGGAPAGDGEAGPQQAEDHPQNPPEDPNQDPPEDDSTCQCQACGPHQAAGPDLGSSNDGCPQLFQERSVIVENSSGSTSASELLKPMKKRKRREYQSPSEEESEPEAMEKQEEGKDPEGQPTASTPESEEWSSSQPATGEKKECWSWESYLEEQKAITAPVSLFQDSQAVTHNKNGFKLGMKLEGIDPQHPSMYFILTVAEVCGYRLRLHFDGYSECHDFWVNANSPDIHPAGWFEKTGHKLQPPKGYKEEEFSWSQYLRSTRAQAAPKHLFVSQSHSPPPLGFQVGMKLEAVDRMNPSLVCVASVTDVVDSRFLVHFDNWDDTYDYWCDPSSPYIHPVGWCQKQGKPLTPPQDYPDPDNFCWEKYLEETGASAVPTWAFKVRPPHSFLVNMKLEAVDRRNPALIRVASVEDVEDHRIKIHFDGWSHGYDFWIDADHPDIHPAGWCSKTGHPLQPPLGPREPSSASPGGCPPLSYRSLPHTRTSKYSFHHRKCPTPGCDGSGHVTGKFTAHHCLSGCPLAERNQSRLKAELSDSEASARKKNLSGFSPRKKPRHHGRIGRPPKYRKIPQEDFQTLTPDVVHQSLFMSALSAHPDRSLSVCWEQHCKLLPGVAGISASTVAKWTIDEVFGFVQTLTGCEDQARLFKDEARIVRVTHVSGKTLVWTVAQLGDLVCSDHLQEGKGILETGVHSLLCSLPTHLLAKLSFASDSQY
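L3MBTL1 50 nM + b-AHA-H3(1-15)K9me1 75 nM, 30 min RT; compound added, 30 min RT; streptavidin donor/Ni-chelate acceptor beads 10 ug/mL each final, 30 min RT dark; AlphaScreen read.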
GALK inh confirm – Confirmation Assay for Inhibitors of Human Galactokinase (GALK); shares compounds with Pol eta inh-1; AID 2015, 2009; purified GALK, Kinase-Glo ATP depletion luminescence; Potency, µM (doses to about 115 µM), most hits filed as inhibitors; actives 70% (n = 150)
GALK redox cs – Confirmatory Assay for Inhibitors of Human Galactokinase (GALK): Phenol-HRP redox assay counterscreen; shares compounds with Pol eta inh-1; Phenol red-HRP H2O2 redox cycling, absorbance 600 nm; Potency, µM (highest dose often 115 µM), hits mostly inhibitors; actives 40% (n = 150)
HEK293 viability – Secondary Assay for Inhibitors of Human Galactokinase (GALK): HEK-293 Cell Viability Assay. shares compounds with Pol eta inh-1. HEK-293 viability, ATP luminescence (CellTiter-Glo), 24/48 h. Potency, µM (titrated, usually from 46.1 µM), most hits filed as inhibitors. actives 10% (n = 170). AID 2547, 2010
Pol kappa inh-2 – qHTS for Inhibitors of Polymerase Kappa: Confirmatory Assay for Cherry-picked Compounds; shares compounds with Pol eta inh-1; purified Pol-kappa, fluorescent strand-displacement substrate; Potency, µM, hits mostly inhibitors; actives 76% (n = 920)
Pol eta inh-2 – qHTS for Inhibitors of Polymerase Eta: Confirmatory Assay for Cherry-picked Compounds. Potency, µM, hits mostly inhibitors. Pol eta primer extension, TAMRA/BHQ fluorescence, 10 min. actives 64% (n = 2,600). shares compounds with Pol eta inh-1
Hits are given with their value; . = inactive; ? = inconclusive; / = no result given; [ ] = dose if it differs, or a comment. This is a sample that favours compounds with a hit; in the whole collection about 2.5% have one here. Calls come from the whole dose curve; as a rule, active = well fitted curve in the direction sought with a large enough effect; inconclusive = small, poorly fitted or top-dose-only effect, or another doubt; inactive = no such curve, though single readings can be large; an effect the other way counts as inactive or inconclusive.

SMILES	POLB inh	Pol kappa inh-1	Pol eta inh-1	WRN inhibitor	Pol iota inh	L3MBTL1 inh	others
CCn1ncc(/C=C2/SC(=S)NC2=O)c1C	.	.	.	.	.	.
COc1ccc(Cl)cc1Cn1c(C)c(C(=O)NCc2ccc(F)cc2)sc1=O	/	/	/	.	/	/
COc1cccc(NC(=O)CNc2cc(S(=O)(=O)N3CCOCC3)ccc2N2CCCC2)c1	/	.	?	.	.	.
Nc1nonc1-c1nc2ccccc2n1CC(=O)Nc1ccccc1C(=O)O	.	.	.	/	.	/
CCC1CCCCN1CCCNC(=O)C1CCN(S(=O)(=O)N2CCCCC2)CC1 (stereo not given)	.	.	.	.	.	.
CC(=O)Nc1ccc(C=NNc2ccc([N+](=O)[O-])cc2S(=O)(=O)Nc2ccccc2C(=O)O)cc1	/	.	50µM	.	?	.	Pol kappa inh-2=?
COc1ccc(CCC(=O)Nc2ccc(S(=O)(=O)N3CCCC3)cc2)cc1OC	/	.	.	.	.	.
O=C(NC(C(=O)O)c1ccccc1)c1ccc(S(=O)(=O)N2CCOCC2)cc1 (stereo not given)	.	.	.	.	.	.
CC(=O)c1cccc(NC(=O)CN2C(=O)C(=O)N(Cc3ccco3)C2=O)c1	/	?	14µM	.	50µM	?	Pol eta inh-2=?
Cc1cc(NS(=O)(=O)c2ccc(NC(=O)c3cc4c(=O)n5ccccc5nc4s3)cc2)nc(C)n1	?	89.1µM	20µM	?	50.1µM	.	Pol eta inh-2=60.1
CN(C)c1ccc(NC(=O)CSCc2nc3c(nnn3Cc3ccc(F)cc3)c(=O)[nH]2)cc1	28µM	?	50µM	.	28µM	.	Pol eta inh-2=?
O=C1CCCC2=C1C1(CCCCC1)N=C(Nc1nc3ccccc3o1)N2	.	.	.	.	.	.	GALK inh confirm=17µM;GALK redox cs=.;HEK293 viability=.
OCCNc1nc(N2CCOCC2)nc(N2CCOCC2)n1	.	.	.	.	.	.
O=C(O)c1cnn(-c2ccccc2)c1-c1ccncc1	?	?	22.4µM	.[11.6 µM]	?	/	Pol kappa inh-2=18.9;Pol eta inh-2=60.1
CCOC(=O)N1CCC(N2Cc3cccc(C(=O)NCc4ccccc4OC)c3C2=O)CC1	.	.	.	.	.	.
CCCNC(=O)c1ccc2c(=O)c(O)c(-c3ccc(C)cc3)[nH]c2c1	.	.	.	.	.	/
O=C1CC(c2ccccc2)CC2=C1C1(CCCC1)N=C(Nc1nc3ccccc3o1)N2 (stereo not given)	/	/	/	/	/	/	HEK293 viability=.
